Each structure is given as a SMILES string. Out of some 52,000 compounds screened, about 1,700 (3.3%) were called active. This is one part of a sample in which actives are shown more often than they occur. Values without a mark were called inactive. Cut-off read from the data, not from the text of the source: active = survival mostly below about 52% (no sharp cut-off); inactive = mostly above about 56%.

The results in this text go back to PubChem BioAssay AID463173 (ICCB-Longwood Screening Facility, Harvard Medical School, 2010).

The test system of this assay is Wild type. Briefly: growth inhibition of S. aureus wild type versus tarO mutant, primary screen, teichoic acid synthesis inhibitors, RN4220, OD600 (AID 463173). The conditions noted are these: S. aureus RN4220 wild type/DeltatarO growth, OD600, 18 h, stronger effect = lower value, screened at 18.75 µg/mL (by protocol).
As for `CCN(CC)C(=O)Cn1cc(/C=C(\C#N)C(N)=O)c2ccccc21`, the survival is 124%.
For the compound `COCCn1ccc2c(OCC(=O)Nc3cccc(OC)c3)cccc2c1=O`, the survival was 90%.
The same measure for `Cc1cccc(NC(c2nnc(-c3ccccc3)o2)c2ccc(F)cc2Cl)c1C` (stereo unspecified): 55%; for `CC(=O)N1CCCc2cc(S(=O)(=O)N(Cc3ccccc3)C(C)C)ccc21`: 73%.
Consider `COc1ccc(-c2cc(C(F)(F)F)nc(-n3nc(C(F)(F)F)cc3C)n2)cc1`, for which the survival is 50%.
For `COc1cc(NC(=O)CCc2c(C)n(C)c3cc(-c4ccccc4C)nn3c2=O)cc(OC)c1OC`, the survival is 130%.
The same measure for `O=C(c1cn(CCOc2ccccc2F)c2ccccc12)C1CCCCC1`: 3% (active); for `COc1ccc(-c2cc(C(=O)Oc3cccc(C)c3C)c3ccccc3n2)cc1`: 12% (active).
Take `N#Cc1c(Nc2cccc(F)c2)sc(C(=O)c2ccc(Cl)cc2)c1N`: the survival was 101%.
As for `O=C1N(Cc2ccccc2)c2ccc(Cl)cc2C1(O)c1c[nH]c2ccccc12` (stereo unspecified), the survival is 53%.
For `CCC(=O)Nc1ccc(C(=O)CSc2nnc(-c3ccc(O)cc3)n2CC2CCCO2)cc1` (stereo unspecified), the survival was 103%.
On to `Fc1ccccc1Nc1ncnc2c1nc1n2CCCCC1`, for which the survival is 74%.
Take `CC1Oc2ccccc2N(CC(=O)NCc2ccccc2)C1=O` (stereo unspecified): the survival is 105%.
For `CCCNC(=O)c1cnc2c(-c3ccc(OCC)c(OCC)c3)c(C)nn2c1-c1ccccc1`, the survival is 76%.
The same measure for `O=C1COc2cc(S(=O)(=O)NCc3ccco3)c(Cl)cc2N1`: 73%; for `O=C(CCC(=O)N1CC2CCCN2c2ccccc21)NCc1cccc(Cl)c1` (stereo unspecified): 10% (active); for `COc1ccc(OC)c2sc(N3CCN(C(=O)C4CC4)CC3)nc12`: -6% (active).
In the case of `CCN1CCN(C(=O)Cn2ncc3c4ccccc4n(Cc4c(C)cc(C)cc4C)c3c2=O)CC1` it was 126%.
As for `CCN(CC)S(=O)(=O)c1ccc(C(=O)N2CC(=O)Nc3ccc(F)cc3C2c2ccccc2)cc1` (stereo unspecified), the survival was 81%.
Consider `CCc1nn(CC(=O)Nc2ccc(C)cc2C)c(=O)c2cc3sccc3n12`, for which the survival was 90%.
Regarding `Cc1cccc(-c2nc(S(=O)(=O)c3ccc(Cl)cc3)c(N3CCCCCC3)o2)c1`, the survival was 41%.
In the case of `Cc1cc(C)c(-c2n[nH]c3c2C(c2ccccc2F)N(Cc2ccco2)C3=O)c(O)c1` (stereo unspecified), the survival is 8% (active).
In the case of `Cc1ccc(CNC(=O)CSc2c3c(nc4cc(Cl)ccc24)CCCC3)cc1` it was 83%.
In the case of `COc1ccc(NC(=O)c2c(NCc3cccc(OC)c3)sc3c2CCC3)cc1` it was 65%; in that of `COc1ccc2oc(=O)c(C(=O)Nc3cccc(C(=O)O)c3)cc2c1`, 68%; in that of `COc1ccc(-c2[nH]c(-c3ccc(O)cc3)nc2-c2ccccc2)cc1`, 0% (active).
In the case of `Cc1csc2nc(-c3cccc(NC(=O)C(C)C)c3)cn12` it was 80%.
As for `O=C(Nc1c(Cl)cccc1Cl)c1cc(-c2cccc(O)c2)on1`, the survival is 5% (active).
In the case of `COc1ccc(CNCCC(c2ccc(C)cc2)c2ccco2)cc1` (stereo unspecified) it was 72%; in that of `Cc1ccc2[nH]c3c(=O)n(CC(=O)N(C)Cc4ccccc4)ncc3c2c1`, -3% (active); in that of `N#CC(C#N)C(CC(=O)c1ccccc1)c1ccc2c(c1)OCO2` (stereo unspecified), 111%.
In the case of `COC(=O)C1CCN(S(=O)(=O)c2ccc(OC)cc2)CC1` it was 102%; in that of `Cc1ccc(C)c(CNC(=O)C2CCN(c3nc4ccccc4nc3C(F)(F)F)CC2)c1`, 88%; in that of `CCn1c(CNC(=O)c2ccc(OC)cc2)nnc1SCC(=O)Nc1cccc(C)c1`, 119%.
As for `CCCCCN1C(C(=O)c2ccccc2)=C(OC(=O)CC)c2ccccc2S1(=O)=O`, the survival is -4% (active).
The same measure for `CCCN1C(C(=O)c2ccccc2)=C(OC(=O)COc2ccc(C)cc2)c2ccccc2S1(=O)=O`: 25%; for `CCc1cccc(NC(=O)CSc2nc3ccccc3nc2N2CCCCC2)c1`: -13% (active); for `CC1CCN(C(=O)CSc2nc3ccccc3nc2Cc2ccccc2)CC1`: 73%.
The same measure for `O=C(Cn1c(-c2cccs2)cc2cc(F)ccc21)N1CCCCC1`: 72%; for `CCN(CC)CCNC(=O)c1ccc2c(c1)sc1nc(-c3ccc(F)cc3)cn12`: 27%; for `COc1ccc(-c2cc(C(F)(F)F)nc(NCCc3ccccc3)n2)cc1OC`: 81%.
Turning to `CC(C)c1cc(-c2nc(-c3ccccc3)no2)n[nH]1`, the survival was 71%.
`CCc1nn(CC(=O)NC2CC2)c(=O)c2cc3ccccc3n12`: the survival is 121%.
In the case of `COc1ccc(NC(=O)N2CCN(S(=O)(=O)c3ccc4c(ccn4C)c3)CC2)c(OC)c1` it was 87%.
In the case of `CCOc1ccccc1NC(c1nnc(-c2ccccc2)o1)c1ccc(F)cc1Cl` (stereo unspecified) it was 2% (active).
Regarding `COc1ccc(/C=C\c2onc(C)c2S(=O)(=O)N2CCC(C(=O)Nc3ccccc3OC)CC2)cc1`, the survival was 116%.
In the case of `O=C(c1cc(-c2ccccc2)on1)N1CCCc2ccccc21` it was 114%; in that of `COc1ccc(C2=C(C)C(=NCc3ccc(OC(C)C)cc3)NS2(=O)=O)cc1`, 86%.
In the case of `COc1ccc(Cl)cc1NC(=O)c1cc2nc(-c3ccc4c(c3)OCO4)cc(C(F)(F)F)n2n1`, the survival was 65%.
In the case of `CCCn1c(N2CCN(C(=O)Nc3ccc(OC)cc3)CC2)nc2ccccc21` it was 94%; in that of `CSc1ccc(CCNC(=O)c2csc3c2CCCCC3)cc1`, 69%.
Turning to `Cc1cc(C)cc(NCc2nnc3n2CCCCC3)c1`, the survival is 85%.
Consider `Cc1cc(Nc2cccc(F)c2)n2nc(-c3ccco3)nc2n1`, for which the survival was 69%.
In the case of `O=C(CCn1c(=O)c2sccc2n(Cc2ccc(F)cc2Cl)c1=O)NCc1ccc2c(c1)OCO2` it was 92%; in that of `Cc1cccc(-c2nc(CCNC(=O)COc3ccccc3)cs2)c1`, 73%.
With `CCC(=O)N1CCc2cc(S(=O)(=O)NCCC(=O)Nc3cc(C)ccc3OC)ccc21`, the survival is 117%.
With `Cc1nn2c(=O)cc(COC(=O)c3ccc(NC(=O)c4ccc(C(C)(C)C)cc4)cc3)nc2s1`, the survival is 74%.
In the case of `Cc1ccc(C(=O)Nc2ccc(-n3c(C)nc4ccccc4c3=O)cc2)cc1[N+](=O)[O-]` it was 121%; in that of `CCOc1ccc(C(=O)N2CCC(c3ccncc3)CC2)cc1`, 78%; in that of `O=C(CSc1nc2cc(C(=O)NC3CCCC3)ccc2c(=O)n1CC1CCCO1)c1ccc(F)cc1` (stereo unspecified), 70%.
`CCOC(=O)c1cnc2cc(C(F)(F)F)ccc2c1Nc1ccc(F)cc1F`: the survival was -12% (active).
